In the library only some 4.6% were active in any assay of this set; here they are far more common.
D1 PAM – human D1 dopamine receptor positive modulation; HEK293 TREx D1 cells, calcium flux, dopamine EC20 potentiation; potentiation, % at 10 µM; actives 0.036% (n = 360,000); AID 504651; in the data active means potentiation above about 30%
D1 ag – activates the human D1 dopamine receptor; P21728; HEK293 T-REx D1 cells, calcium flux, agonist mode; activation, % at 2 µM; actives 1% (n = 360,000); AID 504660
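Agonism was scored from calcium flux recorded over 180 s (1 read/s) after pintool compound addition, following a 10-cycle baseline. Cells were inducible force-coupled HEK293 TREx D1, plated overnight at 30 C and loaded with no-wash calcium dye.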
TRHR agonist – TRH receptor (human) agonism | activation, % at 2 µM | actives 0.18% (n = 360,000) | P34981 | TRHR cells, calcium flux fluo-8, FDSS agonist mode
Target sequence (P34981 whole entry, looked up): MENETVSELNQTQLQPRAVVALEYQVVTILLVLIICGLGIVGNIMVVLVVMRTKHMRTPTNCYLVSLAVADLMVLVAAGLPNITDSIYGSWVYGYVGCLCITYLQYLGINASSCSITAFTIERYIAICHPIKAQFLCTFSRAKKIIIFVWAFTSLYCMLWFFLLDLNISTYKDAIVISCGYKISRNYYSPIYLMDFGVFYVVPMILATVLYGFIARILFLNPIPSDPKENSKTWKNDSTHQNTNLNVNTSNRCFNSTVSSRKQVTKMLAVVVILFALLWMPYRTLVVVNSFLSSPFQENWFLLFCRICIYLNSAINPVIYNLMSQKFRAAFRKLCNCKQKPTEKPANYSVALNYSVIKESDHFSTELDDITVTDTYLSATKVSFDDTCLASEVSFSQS
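TRHR-expressing cells loaded with fluo-8 calcium dye; 23 nL library compound pin-transferred, kinetic FDSS fluorescence (Ex 480/Em 530) recorded about 180 s for agonist-induced calcium release, before a 10 nM TRH EC20 addition for potentiator mode.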
TRHR enhancer – allosterically enhances the human TRH receptor; P34981; TRHR cells, fluo-8 calcium fluorescence, EC20 TRH enhancement; enhancement, % at 2 µM; actives 0.66% (n = 360,000); AID 493056; in the data active means enhancement above about 30%
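Enhancer read-out: after compound pinning and an initial kinetic agonist-mode read, an EC20 of TRH (10 nM final) was injected and fluo-8 calcium signal (Ex 480/Em 530) followed at 1 s/cycle for 100 cycles in TRHR-expressing cells.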
D1 antagonist – human D1 dopamine receptor antagonism; HEK293 TREx D1 cells, calcium flux, dopamine EC80; active compounds read low; activity change, negative = inhibition, % at 10 µM; actives 3.2% (n = 360,000); in the data active means activity change below about -30%
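Compound effects on dopamine-evoked calcium signalling were measured in tetracycline-induced HEK293 Trex D1 cells. Dopamine at EC80 followed a 180 s compound pre-read, and fluorescence was tracked kinetically for 180 s more.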
Each line names hits and unclear results; the compound was inactive in the other large screens. Unless noted, no stated cut-off is given here; in the data, active means activation above about 30%; inactive means the rest.

Cc1ccc(NC(=O)c2sc3nc(-c4ccncc4)ccc3c2N)cc1	D1 ag 164.8
CCC(=O)c1ccc(OCC(=O)OC(C)C(=O)NCc2ccc3c(c2)OCO3)cc1 (stereo unspecified)	none
CCOc1ccc(C2C(C#N)=C(N)SC(N)=C2C#N)c(OCC)c1	none
C(#Cc1ccc(C#CCN2CCCC2)cc1)CN1CCCC1	D1 antagonist -32
Cc1ccc(NS(=O)(=O)c2ccc(-c3coc(C)n3)cc2)c(Br)c1	none
CCCSc1nnc(NC(=O)c2sc3nc(-c4cccs4)ccc3c2N)s1	D1 ag 43
COCCN=C1N[C@@H](c2ccccc2)C(C(=O)OC)=C(C)N1Cc1ccccc1	none
O=C(NCCc1ccc(Cl)cc1)c1ccc2c(c1)OCCO2	D1 antagonist -36.7
O=C1/C(=C/c2ccc(O)c(O)c2)SC(=S)N1Nc1ccccc1	D1 ag 48.0
Cc1cc(C)c(S(=O)(=O)NCc2nc3nc(C)cc(C)n3n2)c(C)c1	none
O=C(CCC(=O)N(CC(=O)NC1CCCC1)C1CCCCC1)Nc1ccccn1	D1 antagonist -46
Cc1cccc(NC(=O)CSc2nnc(C3CC3)n2CC2CCCO2)c1C (stereo unspecified)	none
CN(C)C(=O)CSc1nnc(CCNC(=O)OC(C)(C)C)o1	D1 antagonist -32.5
CC(C)Oc1cccc(C2CC(=O)Nc3cc4c(cc32)OCO4)c1 (stereo unspecified)	D1 ag 67.9, D1 antagonist -32.3
CCC(=O)Nc1nc2n(n1)C(c1ccc(OC)cc1)C=C(c1ccccc1)N2 (stereo unspecified)	D1 ag 69
CCCCOc1ccc(C(=O)N/C(=C/C=C/c2ccccc2)C(=O)NC)cc1	none
CCn1ncc([N+](=O)[O-])c1C(=O)Nc1c(C)nn(Cc2ccc(F)cc2)c1C	D1 antagonist -40.1
CC(=O)CC1(C)OC(N)=C(C#N)C1(C#N)C#N (stereo unspecified)	D1 antagonist -30.4
CCc1nn2c(=O)cc(COC(=O)c3ccccc3)nc2s1	none
C/C=C/c1ccc(OCCCCN2CC(C)CC(C)C2)c(OC)c1 (stereo unspecified)	none
Cc1ccc(-n2ncc(C(=O)N3CCN(c4cccc(C)c4C)CC3)c2C2CCNCC2)c(C)c1	none
COc1ccc(CCn2c(=N)c(C(=O)NC3CCCC3)cc3c(=O)n4ccccc4nc32)cc1OC	none
CN(C)c1ccc(-c2nnc3n(Cc4ccccc4)c(=O)c4ccccc4n23)cc1	none
CC(C)NC(=O)C1CCCN(S(=O)(=O)c2cccs2)C1 (stereo unspecified)	none
COc1ccccc1N1N=C(C(=O)c2ccccc2)C2C(=O)N(c3ccc(Br)cc3)C(=O)C21 (stereo unspecified)	D1 ag 46
Clc1ccc2oc(-c3ccccc3)nc2c1	none
CC1CCN(S(=O)(=O)c2cnc[nH]2)CC1	none
CCN1CCN(C(=O)c2ccc3c(c2)N(Cc2ccccc2F)C(=O)c2ccccc2S3=O)CC1 (stereo unspecified)	none
O=C(N/N=C1/CCSC1)c1cc(Br)ccc1O	D1 antagonist -40
COc1ccc(NC(=O)CC2C(=O)N(c3ccc(F)cc3)C(=O)N2Cc2ccc3c(c2)OCO3)cc1 (stereo unspecified)	none
Cc1ccc(NC(=O)C2CCN(C(=O)c3ccccc3C)CC2)cc1	D1 antagonist -44
c1ccc(COc2ccc(CNCc3cccs3)cc2)cc1	D1 PAM 41.9, D1 ag 129.1
Cn1cc(CN2CCC(C(O)c3cccs3)CC2)c(-c2cccc(Cl)c2)n1 (stereo unspecified)	D1 ag 41.5
CCC(Oc1ccccc1F)C(=O)N1CCC(c2nc3ccccc3s2)CC1 (stereo unspecified)	D1 ag 36.3
COc1ccc(Cl)cc1NC(=O)CN(C)C(=O)c1cc2c(s1)CCCC2	D1 antagonist -38.0
Cc1nn(CCC(=O)NCc2ccc(Cl)cc2)c(=O)c2nn(-c3ccccc3)c(C)c12	none
COc1ccc(Cl)cc1C(=O)NCc1ccc2c(c1)OCO2	none
O=c1c2cc(N3CCOCC3)ccc2[nH]c(=S)n1CCCN1CCN(c2ccccc2F)CC1	D1 antagonist -71
O=C(CSc1nc2ccccc2n1Cc1c(F)cccc1Cl)N1CCN(c2ccc(F)cc2)CC1	none
CC(C)(C)c1cc2cccnc2n1Cc1cccc(Cl)c1	D1 antagonist -31
CCOC(=O)CSc1nnc(CNc2ccc(Cl)cc2)n1-c1ccccc1	D1 antagonist -52.0
COc1ccc(N=C2S/C(=C\c3ccc(N4CCOCC4)o3)C(=O)N2CCc2c[nH]c3ccccc23)cc1	D1 antagonist -30
CCc1ccc(NC(=O)CSC2=Nc3ccccc3C3=NC(CC(=O)NCc4ccccc4)C(=O)N23)cc1 (stereo unspecified)	none
Fc1ccccc1C(NCCc1ccc(Cl)cc1)c1nnc(-c2ccccc2)o1 (stereo unspecified)	none
COc1cc(-c2cc(C(=O)O)c3c(OC)c(OC)c(OC)cc3n2)ccc1O	D1 antagonist -50
O=C(O)c1nn(Cc2nc3ccccc3o2)c(=O)c2ccccc12	D1 antagonist -77.1 (no result: D1 PAM)
COc1ccc(N(CC(=O)Nc2ccc(C)cn2)S(=O)(=O)c2c(C)noc2C)cc1	D1 antagonist -80
CC(C)(C)c1ccc(Nc2nc(C#N)nc(NC3CCCC3)n2)cc1	none
Cc1cnc(C(=O)Nc2ccc(F)cc2)cn1	none
O=C(Cc1cccc(F)c1)N1CCCC(CO)(Cc2ccc(F)cc2F)C1 (stereo unspecified)	none
Cc1nn(C)c(NC(=O)c2ccccc2Cl)c1Cl	D1 antagonist -37.6
CCCCOc1cccc(C(=O)Nc2cccc(-c3nc4ncccc4o3)c2C)c1	TRHR enhancer 43
CC(=O)C1=C(O)C(=O)N(Cc2ccccc2)C1c1ccccc1F (stereo unspecified)	none
COc1ccc(C(=O)c2ccc(Br)cc2)c2ccccc12	D1 antagonist -40
CCSc1nnc2c(n1)OC(c1ccc(OC)c(OC)c1)N(C(C)=O)c1ccccc1-2 (stereo unspecified)	D1 antagonist -30.3
COc1ccc2[nH]c3c(NCc4ccco4)ncnc3c2c1	none
CCN(CC)C(=O)Cn1c(=O)n(-c2ccc(C)c(C)c2)c(=O)c2c(C)c(C(=O)N(CC)CC)sc21	none
COc1ccc(-c2nc3ccccc3nc2-c2ccc(OC)c(OC)c2)cc1OC	none
C[n+]1ccc(/C=C/c2c[nH]c3ccc(F)cc23)cc1	D1 ag 56.1

Source: PubChem BioAssay
